The source of these data is PubChem BioAssay AID1347074 (Center for Chemical Genomics, University of Michigan, 2019).

The whole screen tested about 47,000 compounds, of which about 2,800 (6%) were called active. Shown is part of a subset that was picked to be rich in actives. Unmarked numbers belong to inactive results. No stated cut-off is given here; in the data, active means z-score above about 3 (passing the limit was not always enough); inactive means the rest.

Chain of Endoribonuclease Dicer (Homo sapiens) (Q9UPY3 whole entry, looked up): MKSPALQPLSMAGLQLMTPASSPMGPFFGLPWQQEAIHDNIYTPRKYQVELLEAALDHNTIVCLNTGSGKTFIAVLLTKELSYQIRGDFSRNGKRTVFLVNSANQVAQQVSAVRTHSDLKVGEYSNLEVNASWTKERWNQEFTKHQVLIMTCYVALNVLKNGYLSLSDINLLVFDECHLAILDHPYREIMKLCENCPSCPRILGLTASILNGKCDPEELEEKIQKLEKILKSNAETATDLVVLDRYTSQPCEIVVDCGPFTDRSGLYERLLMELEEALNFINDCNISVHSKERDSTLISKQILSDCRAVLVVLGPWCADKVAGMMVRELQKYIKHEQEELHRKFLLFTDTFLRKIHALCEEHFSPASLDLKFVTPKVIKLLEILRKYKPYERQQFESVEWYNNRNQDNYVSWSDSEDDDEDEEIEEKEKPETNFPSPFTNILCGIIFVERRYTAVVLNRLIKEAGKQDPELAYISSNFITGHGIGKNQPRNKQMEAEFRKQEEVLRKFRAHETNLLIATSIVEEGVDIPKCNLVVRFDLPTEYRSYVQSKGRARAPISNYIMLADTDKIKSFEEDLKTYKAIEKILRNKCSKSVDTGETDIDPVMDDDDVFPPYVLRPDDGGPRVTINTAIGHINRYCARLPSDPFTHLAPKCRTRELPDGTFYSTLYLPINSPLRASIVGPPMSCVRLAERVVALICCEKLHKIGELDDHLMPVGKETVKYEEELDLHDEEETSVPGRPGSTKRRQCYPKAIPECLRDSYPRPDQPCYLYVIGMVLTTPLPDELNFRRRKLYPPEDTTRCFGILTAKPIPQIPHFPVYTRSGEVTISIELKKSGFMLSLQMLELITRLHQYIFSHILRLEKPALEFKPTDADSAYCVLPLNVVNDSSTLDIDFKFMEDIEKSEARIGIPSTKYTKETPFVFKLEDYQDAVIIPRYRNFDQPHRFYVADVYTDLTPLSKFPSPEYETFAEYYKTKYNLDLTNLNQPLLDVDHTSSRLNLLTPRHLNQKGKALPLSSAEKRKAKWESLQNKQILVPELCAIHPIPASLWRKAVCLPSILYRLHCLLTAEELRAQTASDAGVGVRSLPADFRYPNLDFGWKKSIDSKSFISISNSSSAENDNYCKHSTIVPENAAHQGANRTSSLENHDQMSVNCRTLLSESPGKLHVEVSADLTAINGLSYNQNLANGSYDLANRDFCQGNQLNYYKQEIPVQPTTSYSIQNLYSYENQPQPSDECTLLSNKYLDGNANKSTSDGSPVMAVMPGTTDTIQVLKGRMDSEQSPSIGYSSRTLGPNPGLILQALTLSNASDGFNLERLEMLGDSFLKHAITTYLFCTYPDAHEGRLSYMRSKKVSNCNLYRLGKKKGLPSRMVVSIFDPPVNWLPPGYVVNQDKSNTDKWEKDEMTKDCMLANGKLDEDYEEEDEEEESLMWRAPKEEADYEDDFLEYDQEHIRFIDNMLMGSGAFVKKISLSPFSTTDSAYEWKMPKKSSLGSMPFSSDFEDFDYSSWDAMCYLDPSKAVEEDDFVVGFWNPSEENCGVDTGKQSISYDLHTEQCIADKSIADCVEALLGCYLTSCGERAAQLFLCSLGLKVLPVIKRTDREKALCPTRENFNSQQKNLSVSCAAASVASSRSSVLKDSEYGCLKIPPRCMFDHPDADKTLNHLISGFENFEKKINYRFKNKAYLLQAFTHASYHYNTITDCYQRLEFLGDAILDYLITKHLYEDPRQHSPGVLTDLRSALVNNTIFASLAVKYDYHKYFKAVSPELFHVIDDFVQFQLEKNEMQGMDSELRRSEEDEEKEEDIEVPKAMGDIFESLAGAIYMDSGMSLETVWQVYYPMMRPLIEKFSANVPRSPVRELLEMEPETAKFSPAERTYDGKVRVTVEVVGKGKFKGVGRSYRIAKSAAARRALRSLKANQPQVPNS

This assay concerns the target Endoribonuclease Dicer (Homo sapiens) (UniProt Q9UPY3). As to the kind of experiment: inhibitors of Dicer pre-microRNA processing, primary screen, biochemical, cat-ELCCA, chemiluminescence (AID 1347074).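 Further: plate controls were vehicle for no effect and no enzyme for full effect; higher signal means more uncleaved substrate so more Dicer inhibition.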 The conditions noted are these: cat-ELCCA pre-miR-21 Dicer processing, at 25 µM, stronger effect = higher value.
Take `COc1ccc(C2CC(=O)c3cn4nc(C)nc4nc3C2)cc1OC` (stereo not drawn): the z-score was -0.07.

Regarding `Cc1ccc2oc(-c3cccc(N4C(=O)c5cccnc5C4=O)c3)nc2c1`, the z-score is -1.

For `O=C1OC2(CCCCC2)OC1c1ccccc1` (stereo not drawn), the z-score was 3.75 (active).

Consider `COc1cccc(-c2nc(-c3cc4cc(C)ccc4[nH]c3=O)no2)c1`, for which the z-score was 0.33.

Turning to `CSC(=Nc1cc(C(F)(F)F)cc(C(F)(F)F)c1)N1CCCCC1`, the z-score is 5.99 (active).

Regarding `CCCCN1C(=O)C2(/C(=C(/O)c3ccc(F)cc3)C(=O)C(=O)N2CCCOC)c2ccccc21` (stereo not drawn), the z-score was 2.27.

In the case of `COC(=O)c1sccc1Oc1ccc(Cl)cc1[N+](=O)[O-]`, the z-score is -0.2.

`COc1cccc(C2Nc3ccccc3-c3cc(C)nn32)c1O` (stereo not drawn): the z-score is -0.43.

As for `FC(F)(F)c1ccc(/C=N/Nc2nccc(C(F)(F)F)n2)cc1`, the z-score is 0.54.

As for `CCOC(=O)C1=C(N)Oc2c(Br)cc(Cl)cc2C1C(C#N)C(=O)OCC` (stereo not drawn), the z-score was 2.22.

Regarding `COc1cccc(-n2[nH]nnc2=S)c1`, the z-score is 1.1.

As for `Cc1ccc(N2C(=O)c3oc4ccccc4c(=O)c3C2c2cccnc2)nc1` (stereo not drawn), the z-score is 3.52 (active).

In the case of `O=C1c2cccc3cc(Br)cc(c23)C(=O)N1CCO`, the z-score was 2.14.

Turning to `CC(C)c1nnc(NC(=O)Cn2c(=O)sc3ccccc32)s1`, the z-score is 0.59.

Regarding `COC(=O)C1=C(c2ccccc2)C(c2ccccc2)=C(C(=O)OC)C1=O`, the z-score was 3.2 (active).

Regarding `COc1cc(C2C3=C(CC(C)(C)CC3=O)Nc3ncnn32)ccc1OC(C)C` (stereo not drawn), the z-score is 3.67 (active).

As to `C/C(=N\OC(=O)c1ccc(Cl)cc1)c1nnn(-c2cc(C(F)(F)F)cc(C(F)(F)F)c2)c1C`, the z-score was 0.47.

As for `CCOC(=O)c1c(NC(=O)c2cc3ccccc3o2)sc(C)c1C`, the z-score was 0.8.

For `COCCCNC(=O)Cn1cc(C(=O)C2CC2)c2ccccc21`, the z-score was 1.99.

For the molecule `CCCCc1ccc(-n2c(-c3ccc(F)cc3)coc2=O)cc1`, the z-score is 9.25 (active).

Consider `Cc1cc(C)c2c(n1)sc1c(=O)n(C)cnc12`, for which the z-score is 1.74.

With `O=C(Cn1nnc(-c2ccccc2Oc2ccc(Cl)cc2Cl)n1)NNC(=S)Nc1ccccc1C(F)(F)F`, the z-score was 4.43 (active).

On to `CCCN1C(=O)C(O)(CC(=O)c2ccc(C(C)(C)C)cc2)c2ccccc21` (stereo not drawn), for which the z-score was -0.52.

As to `COC(=O)/C=C(\Nc1ccccc1Oc1ccc(Cl)cc1Cl)C(=O)OC`, the z-score was 2.01.

Take `CN(C)c1ccc(C(=S)c2ccc(N(C)C)cc2)cc1`: the z-score is 0.42.

Regarding `CC(=Nc1ccccc1)c1nc(-c2ccccc2)oc1O`, the z-score was 1.37.

Regarding `Cc1cc(NC(=O)CCC2COc3ccccc3O2)no1` (stereo not drawn), the z-score was 0.67.

On to `Cc1cc(C)c2c(n1)sc1c(=O)n(/N=C/c3ccc4c(c3)OCO4)c(C)nc12`, for which the z-score was -0.06.

`OC(CN1CCN(C(c2ccccc2)c2ccccc2)CC1)Oc1cccc(C(F)(F)F)c1` (stereo not drawn): the z-score is 2.86.

As to `COc1nc(NC(=O)NS(=O)(=O)c2ccccc2C(F)(F)F)nc(C23CC4CC(CC(C4)C2)C3)n1`, the z-score is -0.58.

As to `CCCCC1(C2CC(=O)N(c3ccccc3)C2=O)C(=O)N(c2ccccc2)N(c2ccccc2)C1=O` (stereo not drawn), the z-score was 1.04.

For the molecule `O=[N+]([O-])c1ccc(CSc2nc3cc(Cl)c(F)cc3[nH]2)cc1`, the z-score was 0.13.

Turning to `Cc1ccc(OS(=O)(=O)c2ccc(F)cc2)c([N+](=O)[O-])n1`, the z-score was -1.06.

On to `CCOC(=O)Cc1nnc2c(Nc3cccc(Br)c3)nc3nonc3n12`, for which the z-score is 3.07 (active).

Regarding `Cc1[nH]n(C)c(=O)c1C(=O)c1c(-c2c(Cl)cccc2Cl)noc1C`, the z-score is -0.59.

On to `O=C(Oc1ccc(Cl)cc1Cl)c1ccc(Cl)cc1[N+](=O)[O-]`, for which the z-score was 4.36 (active).

In the case of `Cc1cc(C)n(C(C)C(=O)Nc2ccc(F)cc2)c(=O)n1` (stereo not drawn), the z-score is 2.63.

On to `O=C(CN1C(=O)c2ccccc2S1(=O)=O)NC1CCCCC1`, for which the z-score was 1.13.

For `COCCCNC(=S)Nc1ccc(C)cc1C`, the z-score was -0.42.

On to `N#CC1=C(N)Oc2ccc3ccccc3c2C1c1ccc(F)cc1` (stereo not drawn), for which the z-score is -0.03.

As to `Cc1nc2cc(-n3c(O)c[nH]c3=O)ccc2s1`, the z-score is 1.96.

Take `CCOC(=O)N/N=C/c1ccccc1Cl`: the z-score was -1.05.

On to `COc1cc(OC)cc(-c2nc(-c3ccc(-c4ccccc4)nc3OC)no2)c1`, for which the z-score was 1.1.

In the case of `Cc1ncc([N+](=O)[O-])n1CCOC(=O)c1ccc(Br)cc1`, the z-score was -0.13.

On to `Oc1ccccc1C=NCCCN=Cc1ccccc1O`, for which the z-score is 4.14 (active).

Regarding `COc1ccc(CCNC(=O)CCC(=O)O)cc1OC`, the z-score was 1.57.

Take `C=CCn1c(Oc2ccccc2Cl)nc2c1c(=O)n(C)c(=O)n2C`: the z-score was 0.6.

For `Nc1cccc(CCc2nc3ccccc3[nH]2)c1`, the z-score was 1.56.

As to `CCN(CC)C(=O)c1c(NC(=O)c2cccs2)sc2c1CCCCC2`, the z-score is -1.54.

In the case of `CC(C)(C)NC(=O)NCCCN1CCOCC1`, the z-score was 0.22.

As for `COC(=O)c1ccccc1N(C)C(=O)c1cc(OC)c(OC)c(OC)c1`, the z-score was -0.98.

Take `CC1CC(=O)Nc2ccccc2N1C(=O)Nc1cccc(Cl)c1Cl` (stereo not drawn): the z-score is -0.93.

`CC(C)(C)c1ccc(C(=O)Nc2cc(C#N)c3sc4ccccc4n3c2=O)cc1`: the z-score was -0.68.

With `CCCN1C(=O)C2(/C(=C(/O)c3ccc(F)cc3)C(=O)C(=O)N2CCCN(C)C)c2ccccc21` (stereo not drawn), the z-score is -0.34.

With `NNC(=O)c1cnn(-c2ccccc2)c1C(F)(F)F`, the z-score was -1.32.

In the case of `CCOC(=O)c1nnn2c1nc(N1CCN(c3ccccc3)CC1)c1ccccc12`, the z-score was 0.67.

Consider `O=C(Nc1sc2c(c1C(=O)O)CCCC2)c1cc2ccccc2o1`, for which the z-score is 0.75.

In the case of `CCCCC(=O)N(c1ccc2oc(=O)sc2c1)S(=O)(=O)c1ccc(F)cc1`, the z-score was 3.38 (active).

As for `CN(C)c1ccc(/C=C2\CCC/C(=C\c3ccc(N(C)C)cc3Cl)C2=O)c(Cl)c1`, the z-score is 3.37 (active).

`CN([C@H]1CCN2CCc3ccccc3C2C1)S(C)(=O)=O` (stereo partly drawn): the z-score was 3.92 (active).

For the molecule `FC(F)(F)c1nc(-c2ccccc2)ncc1-c1nnnn1-c1ccccc1`, the z-score is 3.06 (active).

For `CCCCc1c(COC)nc(-c2ccc(Cl)cc2)[nH]c1=O`, the z-score is 3.16 (active).

Take `CCOC(=O)c1c(NC(=O)c2sc3nc(C)cc(COC)c3c2N)sc2c1CCCC2`: the z-score was -1.64.
